36 sequences from paper PMC9838217, “Structure of SALL4 zinc finger domain reveals link between AT-rich DNA binding and Okihiro syndrome” can be followed below.

Numbering of substitutions follows the chain as printed.

Experiment in all cases: HT-SELEX; high values mean tight binding
Holding throughout (conditions): protein: recombinant; vector His6-GST; dsDNA, one strand shown

The target of one assay is T1, SALL4 ZFC4 WT (HT-SELEX) (Mus musculus, UniProt Q8BX22 870-940).
T1 sequence: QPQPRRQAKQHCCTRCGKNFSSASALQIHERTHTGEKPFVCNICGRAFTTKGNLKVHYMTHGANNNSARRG
The essentials:
(§1)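 DNA from a random library (1.5 µg in the first cycle, 200 ng afterwards) was incubated with purified recombinant mouse SALL4 zinc finger cluster 4, residues 870–940 (1 µg), for 10 min at room temperature in 100 µl buffer: 10 mM Tris–HCl pH 7.5, 50 mM NaCl, poly(dI-dC), DTT. Bound complexes were pulled down on Ni2+ beads, washed and PCR-amplified, and the selection was repeated for up to 6 cycles in triplicate. MiSeq reads were scanned for 6-mers, and binding signal is each canonical k-mer's read fraction as fold change over the initial random library.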

The target in assay [1] is T2, SALL4 ZFC4 R900W (HT-SELEX) (Mus musculus, UniProt Q8BX22 870-940, R900W).
T2 sequence: T1 sequence with R31W
In a few lines: as §1

Assay [2] deals with T3, SALL4 ZFC4 G921D (HT-SELEX) (Mus musculus, UniProt Q8BX22 870-940, G921D).
T3 sequence: T1 sequence with G52D
In a few lines: as §1

On to ACTTAC, for which the binding signal was determined as 1.44 ± 0.0822 fold-change vs cycle 0 in the assay with SALL4 ZFC4 WT (HT-SELEX), 1.6 ± 0.106 fold-change vs cycle 0 in assay [1] and 1.47 ± 0.146 fold-change vs cycle 0 in assay [2].
In the same order, the values of CAGTTA are 1.43 ± 0.0431 fold-change vs cycle 0, 1.46 ± 0.0224 fold-change vs cycle 0 and 1.36 ± 0.0634 fold-change vs cycle 0.
Regarding CCCACA, the binding signal worked out at 0.389 ± 0.0158 fold-change vs cycle 0 in the assay with SALL4 ZFC4 WT (HT-SELEX), 0.42 ± 0.0162 fold-change vs cycle 0 in assay [1] and 0.523 ± 0.0663 fold-change vs cycle 0 in assay [2].
For the sequence AGTAAA, the binding signal with SALL4 ZFC4 WT (HT-SELEX) is 1.96 ± 0.143 fold-change vs cycle 0; in assay [1], 2.08 ± 0.144 fold-change vs cycle 0; in assay [2], 1.78 ± 0.193 fold-change vs cycle 0.
In the same order, the values of CCCTCA are 0.502 ± 0.0184 fold-change vs cycle 0, 0.579 ± 0.0163 fold-change vs cycle 0 and 0.665 ± 0.0275 fold-change vs cycle 0.
In the same order, the values of ATAGGG are 0.829 ± 0.0359 fold-change vs cycle 0, 0.924 ± 0.0323 fold-change vs cycle 0 and 0.954 ± 0.0273 fold-change vs cycle 0.
The matching figures for TACAAA: 1.84 ± 0.0971 fold-change vs cycle 0, 1.82 ± 0.0757 fold-change vs cycle 0 and 1.67 ± 0.0747 fold-change vs cycle 0.
Consider AGCATG, for which the binding signal with SALL4 ZFC4 WT (HT-SELEX) is 0.713 ± 0.0228 fold-change vs cycle 0; in assay [1], 0.806 ± 0.0264 fold-change vs cycle 0; in assay [2] it was 0.882 ± 0.0429 fold-change vs cycle 0.
In the case of CACGAG, the binding signal came to 0.41 ± 0.0151 fold-change vs cycle 0 in the assay with SALL4 ZFC4 WT (HT-SELEX), 0.496 ± 0.0211 fold-change vs cycle 0 in assay [1] and 0.599 ± 0.0729 fold-change vs cycle 0 in assay [2].
Take GCACTA: the binding signal was 0.57 ± 0.0256 fold-change vs cycle 0 with SALL4 ZFC4 WT (HT-SELEX), 0.649 ± 0.0265 fold-change vs cycle 0 in assay [1] and 0.725 ± 0.019 fold-change vs cycle 0 in assay [2].
On to AACATA, for which the binding signal came out at 2.08 ± 0.152 fold-change vs cycle 0 with SALL4 ZFC4 WT (HT-SELEX), 1.96 ± 0.129 fold-change vs cycle 0 in assay [1] and 1.76 ± 0.196 fold-change vs cycle 0 in assay [2].
In the case of GCTTCA, the binding signal was 0.635 ± 0.0338 fold-change vs cycle 0 with SALL4 ZFC4 WT (HT-SELEX), 0.769 ± 0.0139 fold-change vs cycle 0 in assay [1] and 0.8419 ± 0.0056 fold-change vs cycle 0 in assay [2].
As to ATCGTC, the values for the binding signal (in the assay with SALL4 ZFC4 WT (HT-SELEX); in assay [1]; in assay [2]) were 0.685 ± 0.0177 fold-change vs cycle 0, 0.755 ± 0.0322 fold-change vs cycle 0 and 0.852 ± 0.0307 fold-change vs cycle 0, respectively.
For AATAGG, the binding signal with SALL4 ZFC4 WT (HT-SELEX) stood at 1.27 ± 0.0647 fold-change vs cycle 0; in assay [1] it was 1.39 ± 0.0729 fold-change vs cycle 0; in assay [2], 1.32 ± 0.0667 fold-change vs cycle 0.
The matching figures for CACTAG: 0.821 ± 0.0388 fold-change vs cycle 0, 0.968 ± 0.0358 fold-change vs cycle 0 and 0.987 ± 0.027 fold-change vs cycle 0.
As to ACCCAA, the binding signal stood at 0.736 ± 0.034 fold-change vs cycle 0 with SALL4 ZFC4 WT (HT-SELEX), 0.839 ± 0.0217 fold-change vs cycle 0 in assay [1] and 0.873 ± 0.0335 fold-change vs cycle 0 in assay [2].
In the same order, the values of AGACGG are 0.342 ± 0.0181 fold-change vs cycle 0, 0.409 ± 0.00782 fold-change vs cycle 0 and 0.522 ± 0.0641 fold-change vs cycle 0.
Turning to AATTGT, the binding signal with SALL4 ZFC4 WT (HT-SELEX) was determined as 1.82 ± 0.0686 fold-change vs cycle 0; in assay [1] it was 1.81 ± 0.0917 fold-change vs cycle 0; in assay [2], 1.66 ± 0.114 fold-change vs cycle 0.
The matching figures for GACTCA: 0.768 ± 0.0401 fold-change vs cycle 0, 0.889 ± 0.022 fold-change vs cycle 0 and 0.937 ± 0.0191 fold-change vs cycle 0.
Turning to ATATAT, the binding signal with SALL4 ZFC4 WT (HT-SELEX) amounted to 5.74 ± 0.718 fold-change vs cycle 0; in assay [1], 2.51 ± 0.217 fold-change vs cycle 0; in assay [2], 2.2 ± 0.291 fold-change vs cycle 0.
In the same order, the values of GATTCC are 0.9 ± 0.0488 fold-change vs cycle 0, 0.964 ± 0.0255 fold-change vs cycle 0 and 1.03 ± 0.0179 fold-change vs cycle 0.
In the same order, the values of CTACAA are 1.17 ± 0.0183 fold-change vs cycle 0, 1.29 ± 0.0465 fold-change vs cycle 0 and 1.24 ± 0.0556 fold-change vs cycle 0.
Regarding ACCTAG, the values for the binding signal (in the assay with SALL4 ZFC4 WT (HT-SELEX); in assay [1]; in assay [2]) were 0.875 ± 0.0697 fold-change vs cycle 0, 0.986 ± 0.0422 fold-change vs cycle 0 and 1.04 ± 0.0407 fold-change vs cycle 0, respectively.
With CCAACC, the binding signal is 0.393 ± 0.0262 fold-change vs cycle 0 in the assay with SALL4 ZFC4 WT (HT-SELEX), 0.466 ± 0.0254 fold-change vs cycle 0 in assay [1] and 0.565 ± 0.0588 fold-change vs cycle 0 in assay [2].
In the same order, the values of CAATTA are 1.91 ± 0.128 fold-change vs cycle 0, 1.83 ± 0.147 fold-change vs cycle 0 and 1.71 ± 0.164 fold-change vs cycle 0.
In the same order, the values of AAGCCT are 0.633 ± 0.0294 fold-change vs cycle 0, 0.72 ± 0.0269 fold-change vs cycle 0 and 0.848 ± 0.0353 fold-change vs cycle 0.
In the same order, the values of AACTCT are 1.39 ± 0.0293 fold-change vs cycle 0, 1.52 ± 0.0171 fold-change vs cycle 0 and 1.47 ± 0.0843 fold-change vs cycle 0.
For AAATGC, the binding signal was found to be 0.879 ± 0.0146 fold-change vs cycle 0 with SALL4 ZFC4 WT (HT-SELEX), 0.918 ± 0.025 fold-change vs cycle 0 in assay [1] and 0.969 ± 0.0401 fold-change vs cycle 0 in assay [2].
In the same order, the values of AATGTG are 1.15 ± 0.0171 fold-change vs cycle 0, 1.23 ± 0.0476 fold-change vs cycle 0 and 1.25 ± 0.0281 fold-change vs cycle 0.
The matching figures for TAATGA: 2.15 ± 0.16 fold-change vs cycle 0, 2.16 ± 0.14 fold-change vs cycle 0 and 1.9 ± 0.22 fold-change vs cycle 0.
Take CATACG: the binding signal with SALL4 ZFC4 WT (HT-SELEX) was 0.727 ± 0.0223 fold-change vs cycle 0; in assay [1] it was 0.792 ± 0.0487 fold-change vs cycle 0; in assay [2] it was 0.858 ± 0.0517 fold-change vs cycle 0.
In the same order, the values of ATCGTA are 1.24 ± 0.0384 fold-change vs cycle 0, 1.28 ± 0.0284 fold-change vs cycle 0 and 1.29 ± 0.0379 fold-change vs cycle 0.
Consider GAATGA, for which the binding signal with SALL4 ZFC4 WT (HT-SELEX) was found to be 1.42 ± 0.0437 fold-change vs cycle 0; in assay [1], 1.57 ± 0.0566 fold-change vs cycle 0; in assay [2], 1.43 ± 0.0639 fold-change vs cycle 0.
In the same order, the values of GTTCTA are 1.28 ± 0.0473 fold-change vs cycle 0, 1.39 ± 0.0453 fold-change vs cycle 0 and 1.33 ± 0.108 fold-change vs cycle 0.
The matching figures for AAGGGG: 0.527 ± 0.0535 fold-change vs cycle 0, 0.628 ± 0.0342 fold-change vs cycle 0 and 0.657 ± 0.0321 fold-change vs cycle 0.
The matching figures for AGCCAT: 0.592 ± 0.0288 fold-change vs cycle 0, 0.664 ± 0.00758 fold-change vs cycle 0 and 0.778 ± 0.0611 fold-change vs cycle 0.
